Measured values as given in PubChem BioAssay (NCI).
This is part of a sample that, as a whole, favours compounds with a hit. Of some 83,000 tested, about 20% had one in any assay.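 Assay: single dose, 48 h. Readout: percent growth (0 = no net growth; negative = cell death). Active: <10.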 Unmarked numbers belong to inactive results. Activity calls are given as the source filed them.

Tests used:
Assay in all cases: NCI-60 one-dose screen, 48 h (100 = growth as untreated, 0 = no growth, -100 = all killed)
Settings in all cases: 10 µM unless noted
HT29 colon = test system: HT29 colon
SNB-75 CNS = test system: SNB-75 CNS
SNB-19 CNS = test system: SNB-19 CNS
U251 CNS = test system: U251 CNS
PC-3 prostate = test system: PC-3 prostate
SK-MEL-5 melanoma = test system: SK-MEL-5 melanoma
UACC-62 melanoma = test system: UACC-62 melanoma
LOX IMVI melanoma = test system: LOX IMVI melanoma
SK-MEL-28 melanoma = test system: SK-MEL-28 melanoma
SK-MEL-2 melanoma = test system: SK-MEL-2 melanoma
EKVX NSCLC = test system: EKVX NSCLC
UO-31 renal = test system: UO-31 renal
TK-10 renal = test system: TK-10 renal
ACHN renal = test system: ACHN renal
CAKI-1 renal = test system: CAKI-1 renal
CCRF-CEM leukemia = test system: CCRF-CEM leukemia
MOLT-4 leukemia = test system: MOLT-4 leukemia
SN12C renal = test system: SN12C renal
A498 renal = test system: A498 renal

SMILES	growth (HT29 colon)	growth (SNB-75 CNS)	growth (SNB-19 CNS) [%]	growth (U251 CNS)	growth (PC-3 prostate) [%]	growth (SK-MEL-5 melanoma)	growth (UACC-62 melanoma)	growth (LOX IMVI melanoma)	growth (SK-MEL-28 melanoma) [%]	growth (SK-MEL-2 melanoma) [%]	growth (EKVX NSCLC)	growth (UO-31 renal)	growth (TK-10 renal)	growth (ACHN renal)	growth (CAKI-1 renal)	growth (CCRF-CEM leukemia)	growth (MOLT-4 leukemia)	growth (SN12C renal) [%]	growth (A498 renal)
COc1ccc2c(c1)/C(=C\c1sc(=S)[nH]c1O)C(C(=O)O)=N2	104%	84.6%	100	98.3%	99.4	101%	91.4%	96.6%	111	99.4	93.6%	82.6%	108%	99.8%	86.2%	95.7%	103%		
C[C@@H]1CC[C@@H]2[C@@H]1[C@H](OC(=O)/C=C/c1ccccc1)[C@]1(CCCOCCOCCOCCOC(=O)CCCC[C@@H]3SC[C@@H]4NC(=O)N[C@@H]43)C[C@@H](OC(=O)CO)[C@@]2(C)O1	98.1%	88.8%	106	105%	97.7	105%	102%	106%	108	108	101%	83.1%	99%	102%	91.5%	98.2%	97.9%	106	97.1%
CN(C)S(=O)(=O)n1cnc([C@@H]2[C@@H]3C(=O)OC[C@@H]3C[C@]23N=CN(Cc2ccccc2)C3=O)c1	89.7%	67.5%		107%		102%	106%	101%	108	176	111%	92.1%	112%	102%	97.3%	125%	20.7%	104	99.5%
COc1ccc(OC)c(Nc2nc3nonc3nc2Nc2cc(OC)ccc2OC)c1	42.6%	18.7%	76.1	11.5%	79.4	12%	47%	34.3%	58.1			10.8%	36.1%	-33.4% (active)	53%	97.8%	88.8%	32.3	60.7%
C=C(C)C1CCC(=C)C2CCC3(C)OC12/C=C(/COC(C)=O)CCC3O (centres undefined)	140%	126%	112	89%	95.9	93.2%	94.2%	84.2%	156	85.4	96.1%	92.7%	121%	98.2%	6.18% (active)	130%	83.6%	106	104%
CCN(CC)c1ccc(Nc2ccc(CC(=O)c3ccccc3)cc2)cc1	75.8%	91.1%	80.8	56.2%	39.9	79.9%	78.5%	91.3%	98.5	81.7	76.4%	71.5%	107%			95.9%	102%	95.3	99.7%
CCOc1ccc(S(=O)(=O)c2ccc(C)cc2)c2c1no[n+]2[O-]	52.8%		87.9	80.1%	82.1	72.5%	78.5%	87.1%	104	82.5	83.9%	83.3%	92.3%	85.6%	71.8%	75.7%		94.8	67.2%
NC(=O)CC1(O)C=C(Br)C(=O)C(Br)=C1	75.8%	76.4%	106	95.6%		92.7%	108%	86.1%	21.5		91.4%	-53.6% (active)	17.1%	-59.4% (active)	-10.2% (active)	-45% (active)	-53% (active)	117	
O=C(Nc1ccccc1Cl)OCCN1CCOCC1	75.9%	111%	103	103%	77.5	108%	101%	102%	110	96.7	104%	92.4%	92.8%			86%	92.3%	98	129%
CCOc1cccnc1/C=N/NC(N)=S	56.7%		69.4	36.1%	37.3	55.4%	50.6%	35.9%	76.1	52.2		9.56% (active)	66%	35.7%	29%	17.4%	7.07% (active)	53.5	3.97% (active)
CCCN1CCN(c2ccc3nc(-c4ccc5nc(-c6cc(OC)c(OC)c(OC)c6)[nH]c5c4)[nH]c3c2)CC1	58%	43.6%	69.8	66.3%	70.7	41.3%	35.8%	67.3%	57.8	70.9	109%	86.5%	125%	96.4%	105%	41.2%	62.6%	85.4	
COC(=O)CNC(=O)C(=O)c1c(O)c(O)c(C(C)C)c2cc(C)c(-c3c(C)cc4c(C(C)C)c(O)c(O)c(C(=O)C(=O)NCC(=O)OC)c4c3O)c(O)c12	6.08% (active)	57.5%	18.5	4.8% (active)	18.7	50.1%	48.5%	21.2%	44.7		5.91% (active)	1.7% (active)	22.6%	3.33% (active)	51.4%	24.4%	15.7%	32.9	27.6%
O=C(NC1CCOCC1)c1ccc2c(c1)CN(c1ncc(Cc3cccc(-n4cccn4)c3)s1)CC2	72.8%	91.5%	95.7	72.6%	58.7	31.5%	64.5%	63.8%	88.3	54.9	53.5%	64.4%	81.7%			52.1%	40.3%	82.1	46.6%
CCc1c(C(=O)N[C@@H]2c3cc(Cl)ccc3CC[C@@H]2O)[nH]c(C)c1C(C)=O	66.9%	76.4%	97.2	48.4%	49.8	45%	69.7%	50.9%	81.5		76%	76.8%	87.4%	77.6%	71.5%	85.2%	68.8%	94.7	67.6%
O=C(NC(=S)Nc1ccc(-c2nc3ccccc3[nH]2)cc1)c1ccc2ccccc2c1	21.8%	-62.4% (active)	66.2	13.9%	22.8	14.7%	34.1%	-45.8% (active)	40.5	98.2	58.2%	-84.4% (active)	-16.5% (active)	-0.473% (active)	24.5%	49.6%	59%	15.9	
COc1cc(C(=O)Nc2cc(O)c(CC=C(C)C)c(O)c2)cc2c1O[C@]1(C)CC[C@@H](O)C(C)(C)[C@H]1C2	1.4% (active)	17.9%		16.3%	18.2	-23.5% (active)	8.82% (active)	-12% (active)	30	12.9	36.6%	-1.4% (active)	33.2%	26.4%	9.89% (active)	2.18% (active)	-15.7% (active)	64.6	16.7%
CCOC(=O)C(=CNc1ccccc1[N+](=O)[O-])C(=O)OCC	92.6%	97%	91.2	92.6%	95.7	86.4%	84.4%	99.9%	102	101	114%	78.2%	106%	86%	98.9%	93.7%	96.1%	94.2	64.1%
